# Measurements published in PubChem BioAssay AID488890 (Southern Research Specialized Biocontainment Screening …, 2010).
# Screen size: about 320,000 compounds; about 1,300 (0.41%) were called active. Another 3% or so got no clear call; they are omitted. The rule behind the calls is not given here. Not all results are given here. Entries with a potency or affinity are not part of this list.
# Test: growth inhibition of non-replicating M. tuberculosis (AID 488890);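 note: plate controls were DMSO cells for no effect and high antibiotic wells for full effect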
# Settings: Mycobacterium tuberculosis non-replicating, at 25 µM, stronger effect = higher value
row,SMILES,inhibition [%]
1,N/C(=N\N=C\c1cccs1)SC1CC(=O)N(c2ccc(Br)cc2)C1=O (stereo not given),7.06
2,Cc1cc(C(=O)N/N=C/c2c[nH]c3ccccc23)c(C)o1,4.64
3,Cc1cccc(C)c1NC(=O)Cc1cccs1,3.18
4,Cc1cc(C)c2nc(SC3CCOC3=O)cc(C)c2c1 (stereo not given),0.02
5,CC12CCC(C/C1=N\OC(=O)c1c(F)cccc1F)C2(C)C (stereo not given),-9.61
6,CC(=O)Nc1ccc(Oc2nc(C(F)(F)F)nc3ccccc23)cc1,1.04
7,COCC1CCCCN1Cc1cn(-c2ccccc2)nc1-c1ccc2c(c1)OCO2 (stereo not given),0.23
8,CSc1ccccc1NC(=O)c1ccc(N2CCCC2=O)cc1,7.7
9,C=CCN=C1NN=C(c2cc(C)n(CC=C)c2C)CS1,-5.39
10,C=CCn1c(C)cc(C2=NNC(=NC(C)(C)C)SC2)c1C,27
11,Cc1cccc(NC(=O)c2cc3cc([N+](=O)[O-])ccc3s2)n1,16.8
12,Cc1ccnc(NS(=O)(=O)c2ccc(NC(=O)c3ccc(Cl)cc3[N+](=O)[O-])cc2)n1,-0.5
13,CN(C)NC(=O)c1ccc([N+](=O)[O-])s1,11.4
14,CC(=O)Nc1ccc(S(=O)(=O)Nc2nccc(C)n2)cc1,20.2
15,O=C(Nc1ccccc1F)c1cc(C(=O)Nc2ccccc2F)cc([N+](=O)[O-])c1,5.63
16,Cc1cccc(C)c1NC(=O)c1ccc([N+](=O)[O-])s1,67
17,O=c1[nH]c2c(c(=O)n1C1CCCCC1)CCC2,-6.62
18,COC(=O)c1cccc(CSc2nnc(-c3ccco3)n2-c2ccccc2)c1,24
19,C=CCC(C=C)S(=O)(=O)c1ccc(C)cc1 (stereo not given),-2.81
20,CCCCCC1CC(/C(C)=N/NC(N)=O)OC1=O (stereo not given),9.08
21,CCN1CCN(C(=O)c2ccc(-c3nc4ccccc4s3)s2)CC1,-3.89
22,COCCNC(=O)COC(=O)CSCc1nc2ccccc2s1,-4.84
23,COCCNC(=O)c1nc2ccccc2s1,52.5

row,SMILES,inhibition [%]
1,CCNC(=O)COC(=O)c1cc(C)nc2ccccc12,-1.86
2,Cc1noc(C)c1COC(=O)c1ccc(-c2nc3ccccc3s2)s1,9.44
3,O=C(c1ccc(-c2nc3ccccc3s2)s1)N1CCOCC1,-4.2
4,O=S(=O)(Nc1ccc2cn[nH]c2c1)c1ccc(C(F)(F)F)cc1,21.1
5,Cc1occc1C(=O)N/N=C/c1cccnc1,-3.52
6,Cc1ccc(S(=O)(=O)NCc2ccccc2)cc1C(=O)NCCc1ccc(S(N)(=O)=O)cc1,-1.65
7,CSc1ncc(CN2CCN(C3CCCC3)C(CCO)C2)cn1 (stereo not given),6.95
8,Cc1cc2oc(=O)cc(CN(C)Cc3cccc(F)c3)c2cc1C,12.8
9,Cc1ccc(/C=C/C(=O)O)cc1S(=O)(=O)NCCCO,-0.14
10,CCOc1cc(/C=N/NC(=O)Cn2nc([N+](=O)[O-])cc2C)cc(Br)c1OCc1ccccc1C,-2.93
11,Cc1cc(C)nc(NN2C(=O)C=CC2=O)n1,-13.2
12,C=CCC1(CC=C)CCCN1C(=O)CC1C(=O)NCCN1Cc1cccc(OC)c1OC (stereo not given),-15.7
13,COC(=O)c1ccc(NC(=O)c2cccc(NC(=O)c3ccccc3)c2)cc1,32
14,CC1(C)CC2CC(C)(CN2C(=O)COC(=O)c2cccnc2Cl)C1 (stereo not given),14.2
15,O=C(Nc1c2c(nn1-c1ccc(F)cc1)CS(=O)(=O)C2)C1CCCC1,-10.4
16,COc1ccc(OCCCc2c(C)n[nH]c2C)cc1,-13.9
17,Cc1n[nH]c(C)c1CCCCOc1ccccc1,78.1
18,COc1cccc(OCCc2c(C)n[nH]c2C)c1,30.4
19,COc1ccc(OCCCCc2c(C)n[nH]c2C)cc1,78.2
20,Cc1ccc2c(c1)N(C(=O)CCC(=O)Nc1ccccc1Br)CC(C)O2 (stereo not given),-2.28
21,CCOC(=O)N1CCN(C(=O)C2c3cc(OC)c(OC)cc3C(=O)N3CCc4ccccc4C23)CC1 (stereo not given),-11.4
22,CC(=O)C1=C(C)Nc2ncnn2C1c1ccc(O)cc1 (stereo not given),-8.89
23,O=C(COC(=O)/C=C/c1ccc(F)cc1)Nc1cccc(S(=O)(=O)N2CCCC2)c1,17.9

row,SMILES,inhibition [%]
1,CC(=O)Nc1ccc(S(=O)(=O)n2cnc(C)c2)cc1,-2.83
2,FC(F)(F)c1nnc2ccc(N3CCCCCC3)nn12,8.69
3,FC(F)(Cl)c1nnc2ccc(Sc3ccccn3)nn12,-6.69
4,Cc1ccc2nnc(Cl)n2n1,-5.68
5,Clc1ccc2nncn2n1,1.77
6,FC(F)(F)c1nnc2ccc(N3CCCCC3)nn12,-3.88
7,FC(F)(F)c1nnc2ccc(N3CCCC3)nn12,1.54
8,Cc1cc(C)c2nc(NNC(=O)c3ccc(S(=O)(=O)N4CCCC(C)C4)cc3)sc2c1 (stereo not given),-16.4
9,O=C(Nc1ccc(F)cc1)c1ccc(CSc2ccccc2)o1,77.5
10,COc1ccccc1NC(=O)c1ccc(CSc2ccccc2)o1,68.3
11,CN1CCN(c2nc3c(c(=O)[nH]c(=O)n3C)n2Cc2ccccc2F)CC1,-2.87
12,COc1ccc(S(=O)(=O)/N=C2/C=CC(=O)C(C)=C2C)cc1,24.9
13,Cc1ccc2c(c1)/C(=N/OS(=O)(=O)c1ccccc1)CCS2,1.31
14,CC1=C/C(=N\OC(=O)/C=C/c2ccccc2)C(C)=CC1=O,54.5
15,Cc1ccc(S(=O)(=O)ON=C2CCN(S(=O)(=O)c3ccccc3)CC2)cc1,-9.7
16,CC(Cc1cccnc1)NC(=O)c1cc(COc2ccc(F)cc2Cl)on1 (stereo not given),15.8
17,CCN(CC)c1ccc(S(=O)(=O)N2CCOCC2)cc1NC(=O)CNCc1ccccc1,-9.09
18,COc1cccc(C=NCCNC(=O)c2nonc2N)c1O,-21.9
19,Nc1nonc1C(=O)NCCN=Cc1ccccc1O,-0.48
20,COc1ccccc1C1C(C(=O)c2ccco2)=C(O)C(=O)N1c1cc(C)on1 (stereo not given),16.5
21,CN1C(=O)Cn2c1nc1ccccc12,-4.7
22,COc1cc(/C=N/NC(=O)CCC(=O)Nc2ccc(C)cc2)ccc1O,2.61
23,C=CCn1c(CCNC(=O)c2cccs2)nnc1SCC(=O)Nc1cccc(Cl)c1C,40.6

row,SMILES,inhibition [%]
1,Cc1ccc(C)c(NC(=O)CN(C)C(=O)CN2C(=O)NC3(CCc4ccccc43)C2=O)c1 (stereo not given),18.4
2,Cc1cc(C)n(-c2cccc3cccnc23)n1,-3.86
3,Cc1ccc2cccc(NS(=O)(=O)c3ccccc3)c2n1,64.3
4,CCOC(=O)N1CCC(NC(=O)C2CCN(C(=O)c3cc4oc(C)cc4n3Cc3c(F)cccc3Cl)CC2)CC1,5.49
5,CCc1nc2nc(C)c(NS(=O)(=O)c3cccs3)c(=O)n2[nH]1,-14.6
6,NC(=O)NC(=O)COC(=O)c1sc2ccccc2c1Cl,1.75
7,NC(=O)COC(=O)CNC(=O)c1sc2ccccc2c1Cl,8.7
8,Cc1cnc(NC(=O)c2sc3ccccc3c2Cl)s1,-6.31
9,COCc1nnc(NC(=O)c2sc3ccccc3c2Cl)s1,37.3
10,CN(C(=O)COC(=O)c1n[nH]c(=O)c2ccccc12)c1ccccc1,-7.8
11,Cc1cc(F)ccc1NC(=O)C1CCCO1 (stereo not given),-3.85
12,COc1ccc(NC(=O)NNC(=O)c2ccc3ccccc3c2)cc1OC,-2.52
13,COc1ccc(/C=N\Nc2ccc([N+](=O)[O-])cc2[N+](=O)[O-])c(C(=O)O)c1OC,39.2
14,Nc1c(N(CCC2=CCCCC2)C(=O)c2ccc([N+](=O)[O-])o2)c(=O)[nH]c(=O)n1Cc1ccccc1,38.8
15,N#CC/C(N)=N/NC(=O)CCCNc1ncc(C(F)(F)F)cc1Cl,0.45
16,COc1ccc(Br)cc1/C(C)=N/NC1=NCCN1,21.5
17,CCOc1ccc(Br)cc1/C(C)=N\NC1=NCCN1,38
18,O=C1Nc2c(c(=O)[nH]c(=O)n2-c2ccc(F)cc2)C1(NS(=O)(=O)c1ccccc1)C(F)(F)F (stereo not given),-0.54
19,CCn1c(=O)c(C(=O)Nc2ncccc2O)c(O)c2ccccc21,23.7
20,CCn1c(=O)c(C(=O)Nc2ccccn2)c(O)c2ccccc21,27.7
21,CCCCCCn1c(=O)c(C(=O)Nc2ncccc2O)c(O)c2ccccc21,67.8
22,CCCn1c(=O)c(C(=O)Nc2ncccc2O)c(O)c2ccccc21,66.8
23,C/C(CC(=O)Nc1ccc(Cl)cc1Cl)=N\NC(=O)C(=O)NCCO,24.8

row,SMILES,inhibition [%]
1,CCN(CC)C(=O)CSc1ccc(C(F)(F)F)cc1[N+](=O)[O-],-2.61
2,CCOc1ccc(/C=N/NC(=S)NC2CC3CC2C2C=CCC32)cc1 (stereo not given),-7.06
3,O=C(CNC(=O)c1[nH]cnc1C(=O)NC(c1ccccc1)c1ccccc1)OCc1ccccc1,44.5
4,Cc1nc(CNS(=O)(=O)c2ccccc2F)cs1,-17.8
5,CCN(CCCNC(=O)C1c2ccccc2C(=O)N(CCOC)C1c1ccc(F)cc1)Cc1ccccc1 (stereo not given),1.48
6,CC12CN3CC(C)(CN(C1)C3c1ccc([N+](=O)[O-])o1)C2=O (stereo not given),18.6
7,CCC12CN3CC(CC)(CN(C1)C3c1ccc([N+](=O)[O-])o1)C2=O (stereo not given),38.4
8,C/C(=N\NC(=O)c1ccc2c(c1)OCO2)c1ccc(C(=O)O)s1,-9.87
9,COc1ccc(NC(=O)CN(C)C(=O)c2ccc(-c3ccccc3Cl)o2)cc1,12.7
10,CSc1nc(-c2ccco2)nn1C(=O)c1ccc(C)cc1,8.76
11,CC(C)(C)OC(=O)NCCc1nnc(SCc2ccc(Cl)cc2Cl)o1,41.4
12,CC(C)(C)OC(=O)NCCc1nnc(SCc2ccc(Cl)cc2)o1,64.8
13,CCOC(=O)c1nnc(-c2cccs2)nc1Oc1ccc(Cl)cc1,-0.21
14,COc1ccc(OC(=O)c2cn(C)nc2C(F)(F)F)cc1,12.6
15,CCN(C/C=C/c1ccccc1OC)Cc1ccccc1,27.1
16,CCCCN(CCCC)Cc1ccc(N)cc1,19.4
17,CCOC(=O)C1CCCN(S(=O)(=O)c2c(C)noc2C)C1 (stereo not given),-14.5
18,CC(C)CN(C(=O)COC(=O)c1cccn1C)c1c(N)n(Cc2ccccc2)c(=O)[nH]c1=O,16.9
19,CCOC(=O)Oc1ccc(/C=C2\N=C(C)OC2=O)cc1,-12.5
20,CC(=O)Oc1ccc(/C=C2/Oc3ccccc3C2=O)cc1,36
21,COc1ncnc(OC)c1S(=O)(=O)NCc1ccccc1,-2.39
22,CCOc1ccc(CC(=O)N/N=C/c2cccnc2)cc1,-5.71
23,CCOc1ccc(OCc2cccc(C(=O)N/N=C/c3cccnc3)c2)cc1,59.6
